PubChem BioAssay (NCATS)
Inconclusive results are not listed. Calls of active or inactive are those of the source. Unless noted, calls come from the whole dose curve; as a rule, active = well fitted curve in the direction sought with a large enough effect; inconclusive = small, poorly fitted or top-dose-only effect, or another doubt; inactive = no such curve, though single readings can be large; an effect the other way counts as inactive or inconclusive.

How the values were obtained:
[1] = molecular target: Glucocorticoid receptor (Homo sapiens) (UniProt P04150); assay: GR-GFP Redistribution (AID 450;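 active = compounds whose dose series gives a full or clear partial fitted curve of increased nuclear translocation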; note: potency is the fitted concentration of half-maximal effect); details: U2OS GR-GFP nuclear translocation, laser cytometry, 2 h
Chain of Glucocorticoid receptor (Homo sapiens) (P04150 whole entry, looked up, the tested form may be a part): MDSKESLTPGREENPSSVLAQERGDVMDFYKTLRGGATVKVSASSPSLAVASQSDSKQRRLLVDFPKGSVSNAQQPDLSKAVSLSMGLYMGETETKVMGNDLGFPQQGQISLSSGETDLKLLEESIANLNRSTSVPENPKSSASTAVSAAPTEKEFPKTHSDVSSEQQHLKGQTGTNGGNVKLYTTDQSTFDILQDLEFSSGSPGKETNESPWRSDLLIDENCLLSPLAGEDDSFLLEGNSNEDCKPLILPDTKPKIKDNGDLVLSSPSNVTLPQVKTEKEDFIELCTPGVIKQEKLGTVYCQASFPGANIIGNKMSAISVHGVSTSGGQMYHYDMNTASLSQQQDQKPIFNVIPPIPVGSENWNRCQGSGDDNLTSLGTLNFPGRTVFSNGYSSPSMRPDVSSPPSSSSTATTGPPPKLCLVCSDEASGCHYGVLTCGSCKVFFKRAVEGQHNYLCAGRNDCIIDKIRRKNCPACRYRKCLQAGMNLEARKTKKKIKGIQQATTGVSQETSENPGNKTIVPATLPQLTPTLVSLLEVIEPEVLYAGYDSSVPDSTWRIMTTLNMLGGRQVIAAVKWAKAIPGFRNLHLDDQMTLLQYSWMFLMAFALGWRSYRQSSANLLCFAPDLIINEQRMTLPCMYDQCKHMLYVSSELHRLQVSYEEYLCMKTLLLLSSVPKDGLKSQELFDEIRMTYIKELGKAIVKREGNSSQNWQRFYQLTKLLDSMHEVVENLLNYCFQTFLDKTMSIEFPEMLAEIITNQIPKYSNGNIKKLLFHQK

[2] = molecular target: Glucocorticoid receptor (Homo sapiens) (UniProt P04150); assay: GR-EFC Redistribution (AID 451; calls by dose curve; note: potency is the fitted concentration of half-maximal effect); details: CHO-K1 GR-EFC translocation, beta-gal luminescence, 2 h
Procedure, shortened: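 Translocation of GR-ED fusion to nuclear EA restores b-gal, read by luminescence after 1 h room-temperature detection. Engineered CHO-K1 biosensor cells, 1,000/well, exposed 2 h at 37 C to titrations up to 46 uM final.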

[3] = molecular target: Mitogen-activated protein kinase 10 (Mus musculus) (UniProt Q61831); assay: JNK3 AlphaScreen Assay (AID 530; active = well fitted curve in either direction with a large enough effect, not every such curve was filed as active;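 note: kinase came from lysate of stimulated human HepG2 cells; signal reports phosphorylation of biotinylated GST-cJun 1-79 at Ser73 with 10 µM ATP; % is set by controls: 0 for no effect and ±100 for the full control effect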); details: JNK3 lysate, c-Jun phosphorylation; series mostly up to 57.1 µM
Procedure, shortened: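 Compound titrations were preincubated 15 minutes at room temperature with substrate, antibody and pre-activated JNK3-containing HepG2 lysate. Reactions were started with 10 uM ATP and stopped with EDTA-containing bead buffer for AlphaScreen detection.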

[4] = molecular target: Cytochrome P450 3A4 (Homo sapiens) (UniProt P08684); assay: qHTS Assay for Activators of Cytochrome P450 3A4 (AID 885); details: recombinant CYP3A4, Luciferin-PPXE luminescence, 60 min; series mostly up to 57.1 µM; note: nearly all actives have a fitted effect of over 65% in size
Chain of Cytochrome P450 3A4 (Homo sapiens) (P08684 whole entry, looked up): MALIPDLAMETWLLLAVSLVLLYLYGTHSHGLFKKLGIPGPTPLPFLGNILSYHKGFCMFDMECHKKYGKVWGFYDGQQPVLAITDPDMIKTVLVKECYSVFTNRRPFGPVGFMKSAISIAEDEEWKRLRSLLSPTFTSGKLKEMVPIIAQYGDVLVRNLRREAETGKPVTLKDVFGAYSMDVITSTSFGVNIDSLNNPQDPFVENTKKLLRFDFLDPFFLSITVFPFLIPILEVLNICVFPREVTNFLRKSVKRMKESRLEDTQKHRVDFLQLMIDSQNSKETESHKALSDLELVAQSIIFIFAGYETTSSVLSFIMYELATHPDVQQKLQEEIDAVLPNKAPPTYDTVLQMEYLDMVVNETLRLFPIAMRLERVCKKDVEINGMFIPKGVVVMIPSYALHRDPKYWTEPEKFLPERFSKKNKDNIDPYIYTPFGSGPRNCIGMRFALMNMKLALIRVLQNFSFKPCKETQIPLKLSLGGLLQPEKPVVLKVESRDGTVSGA
Procedure, shortened: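 Quantitative HTS format: compounds preincubated with 20nM human CYP3A4 and Luciferin-PPXE substrate at KM, reaction started by NADPH regeneration, stopped after 60 min, luciferase luminescence read 20 min later.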

[5] = molecular target: Cytochrome P450 2C19 (Homo sapiens) (UniProt P33261); assay: qHTS Assay for Inhibitors and Substrates of Cytochrome P450 2C19 (AID 899); details: recombinant CYP2C19, luciferin-H EGE luminescence; series mostly up to 57.1 µM; note: potency is the fitted concentration of half-maximal effect; nearly all actives have a fitted effect of over 60% in size
Chain of Cytochrome P450 2C19 (Homo sapiens) (P33261 whole entry, looked up): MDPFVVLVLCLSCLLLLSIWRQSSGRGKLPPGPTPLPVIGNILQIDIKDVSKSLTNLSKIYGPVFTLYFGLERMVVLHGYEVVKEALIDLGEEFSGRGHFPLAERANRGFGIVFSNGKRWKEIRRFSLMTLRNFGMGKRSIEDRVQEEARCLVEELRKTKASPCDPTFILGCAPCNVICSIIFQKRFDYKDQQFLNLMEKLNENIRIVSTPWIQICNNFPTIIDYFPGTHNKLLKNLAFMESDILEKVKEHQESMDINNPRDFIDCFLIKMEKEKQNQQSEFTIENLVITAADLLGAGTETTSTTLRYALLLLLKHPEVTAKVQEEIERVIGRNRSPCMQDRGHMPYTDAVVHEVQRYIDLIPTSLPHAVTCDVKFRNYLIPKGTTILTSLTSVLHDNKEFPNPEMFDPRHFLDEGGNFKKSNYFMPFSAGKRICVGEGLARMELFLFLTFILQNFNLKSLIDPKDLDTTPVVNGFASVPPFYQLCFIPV
Procedure, shortened: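 Luminescence readout of luciferin formed from 10uM Luciferin-H EGE (KM level) by 5 nM CYP2C19 in 50mM KPO4. 60 min NADPH-driven reaction at 37C after 10 min compound preincubation; data scaled to 57uM ketoconazole inhibition.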

[6] = molecular target: DNA dC->dU-editing enzyme APOBEC-3G (Homo sapiens) (UniProt Q9HC16); assay: qHTS for inhibitors of Vif-A3G interactions: Validation (AID 588379); details: Vif-A3G protein interaction assay; series mostly up to 46.1 µM; note: 0% is about no effect
Chain of DNA dC->dU-editing enzyme APOBEC-3G (Homo sapiens) (Q9HC16 whole entry, looked up): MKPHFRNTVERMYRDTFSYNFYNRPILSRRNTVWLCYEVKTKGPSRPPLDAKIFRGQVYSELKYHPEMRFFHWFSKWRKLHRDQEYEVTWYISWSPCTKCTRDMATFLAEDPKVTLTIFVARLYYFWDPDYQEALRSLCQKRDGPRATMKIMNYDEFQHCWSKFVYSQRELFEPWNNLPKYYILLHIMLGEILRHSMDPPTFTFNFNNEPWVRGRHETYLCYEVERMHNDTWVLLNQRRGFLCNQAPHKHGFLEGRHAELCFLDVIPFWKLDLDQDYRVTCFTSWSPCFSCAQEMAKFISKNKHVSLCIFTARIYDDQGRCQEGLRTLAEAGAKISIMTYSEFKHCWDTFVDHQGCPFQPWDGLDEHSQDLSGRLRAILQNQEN
Procedure, shortened: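 HeLa cells stably expressing Vif and A3G-eYFP, 700 cells/well, incubated overnight at 37 deg C, then exposed to compound overnight at 37 deg C. Inhibition of Vif-mediated degradation read as increased yellow fluorescence (Ex 488/Em 500-530) by laser-scanning cytometry.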

[7] = system: Zika virus NS2B-NS3 protease; assay: Primary screen GU AMC qHTS for Zika virus inhibitors (AID 1347154); details: Zika NS2B-NS3 unlinked protease, AMC fluorogenic substrate; series mostly up to 54.1 µM;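 note: 0% = no-inhibitor control and -100% = no-enzyme control; nearly all actives have a fitted effect of over 70% in size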
Procedure, shortened: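 Fluorogenic AMC-substrate cleavage by noncovalent NS2B-NS3 protease complex (25 nM, pH 8.0 Tris buffer with Tween 20) followed for 15 minutes at room temperature (~20% conversion). Percent inhibition from ex340/em450 signal change, fitted by 4-parameter Hill equation.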

[8] = Primary qHTS for small molecule stabilizers of the endoplasmic reticulum resident proteome: Secreted ER Calcium Modulated Protein (SERCaMP) assay (AID 1508630); details: SH-SY5Y GLuc-SERCaMP (Gaussia luciferase released on ER calcium loss) secretion, thapsigargin, luminescence; series mostly up to 38.4 µM; note: % is set by controls: 0 for no effect and ±100 for the full control effect
Procedure, shortened: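 GLuc-SERCaMP-expressing SH-SY5Y cells, pretreated 16 h with compound, are challenged with thapsigargin to empty ER calcium stores; after 4 h, coelenterazine is added directly to the medium and luminescence is imaged.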

[9] = molecular target: 3',5'-cyclic-AMP phosphodiesterase 4B (Homo sapiens) (UniProt Q07343); assay: qHTS Assay for Inhibitors of PDE-IV (AID 607; active = well fitted activation curve with a large enough effect in the main read-out, with a control signal flat, not every such curve was filed as active; note: potency is the fitted concentration of half-maximal effect); details: HEK293 ACTOne CNG channel cells, membrane potential fluorescence; series mostly up to 22.9 µM
Chain of 3',5'-cyclic-AMP phosphodiesterase 4B (Homo sapiens) (Q07343 whole entry, looked up): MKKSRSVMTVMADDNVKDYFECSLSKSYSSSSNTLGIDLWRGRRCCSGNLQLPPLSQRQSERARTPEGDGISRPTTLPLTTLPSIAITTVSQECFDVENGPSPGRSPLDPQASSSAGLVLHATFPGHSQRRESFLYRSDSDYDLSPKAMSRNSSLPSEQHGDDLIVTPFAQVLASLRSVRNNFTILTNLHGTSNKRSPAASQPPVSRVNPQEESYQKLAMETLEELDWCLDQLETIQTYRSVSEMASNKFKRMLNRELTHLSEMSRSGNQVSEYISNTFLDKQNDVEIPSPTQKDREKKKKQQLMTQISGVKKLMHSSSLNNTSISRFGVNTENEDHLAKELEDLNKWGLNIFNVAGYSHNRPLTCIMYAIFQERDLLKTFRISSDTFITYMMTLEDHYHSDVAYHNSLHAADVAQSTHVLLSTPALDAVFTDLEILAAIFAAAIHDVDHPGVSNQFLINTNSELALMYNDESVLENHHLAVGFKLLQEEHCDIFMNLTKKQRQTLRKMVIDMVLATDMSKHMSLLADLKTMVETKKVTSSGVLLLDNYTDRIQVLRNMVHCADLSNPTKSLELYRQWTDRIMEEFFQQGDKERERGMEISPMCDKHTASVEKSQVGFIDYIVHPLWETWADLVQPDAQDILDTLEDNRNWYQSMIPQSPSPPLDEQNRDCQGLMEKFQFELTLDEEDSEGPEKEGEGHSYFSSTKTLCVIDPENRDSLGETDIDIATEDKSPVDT
Procedure, shortened: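 Live HEK293 cells with a modified cyclic nucleotide-gated (CNG) channel report intracellular cAMP via membrane-potential dye fluorescence (ex 535/em 590 nm). Endogenous PDE-IV was targeted. Compounds were tested at up to 22.9 uM final; RO 20-1724 100 uM served as control.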

[10] = molecular target: Ubiquitin carboxyl-terminal hydrolase 1 (Homo sapiens) (UniProt O94782); assay: Inhibitors of USP1/UAF1: Pilot qHTS (AID 504865); details: purified USP1/UAF1, Ub-rhodamine cleavage fluorescence; series mostly up to 114 µM;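 note: rhodamine fluorescence freed from ubiquitin-rhodamine substrate followed over time; top concentration of the series differs between compounds; % is set by controls: 0 for no effect and ±100 for the full control effect; nearly all actives have a fitted effect of over 35% in size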
Chain of Ubiquitin carboxyl-terminal hydrolase 1 (Homo sapiens) (O94782 whole entry, looked up): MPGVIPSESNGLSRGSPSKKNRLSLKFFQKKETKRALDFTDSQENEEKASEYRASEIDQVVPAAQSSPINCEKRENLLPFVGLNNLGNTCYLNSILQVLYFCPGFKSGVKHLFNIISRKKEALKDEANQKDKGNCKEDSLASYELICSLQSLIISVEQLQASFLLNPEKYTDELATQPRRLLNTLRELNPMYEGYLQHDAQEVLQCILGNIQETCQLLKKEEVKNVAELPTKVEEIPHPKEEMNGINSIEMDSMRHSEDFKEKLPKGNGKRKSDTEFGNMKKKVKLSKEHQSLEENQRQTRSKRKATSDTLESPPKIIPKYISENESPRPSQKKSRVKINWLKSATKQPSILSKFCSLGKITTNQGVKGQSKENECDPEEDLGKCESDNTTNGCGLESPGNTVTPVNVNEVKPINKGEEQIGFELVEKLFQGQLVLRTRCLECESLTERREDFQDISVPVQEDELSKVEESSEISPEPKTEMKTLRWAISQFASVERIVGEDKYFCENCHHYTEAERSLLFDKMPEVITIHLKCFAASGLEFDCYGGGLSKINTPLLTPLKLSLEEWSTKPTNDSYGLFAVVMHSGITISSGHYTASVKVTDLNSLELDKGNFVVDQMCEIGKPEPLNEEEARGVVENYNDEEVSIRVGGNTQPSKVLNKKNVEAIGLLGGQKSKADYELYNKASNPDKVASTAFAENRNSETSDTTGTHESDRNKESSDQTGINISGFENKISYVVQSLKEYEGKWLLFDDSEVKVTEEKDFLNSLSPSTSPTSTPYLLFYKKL
Procedure, shortened: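 In 50mM HEPES pH 7.8 containing 0.5mM EDTA, 1mM TCEP, 0.1 mg/ml BSA and 0.01% Tween-20, 1nM USP1/UAF1 is exposed to compound for 15 min, then Ub-Rho (150nM final) is added and fluorescence is read over time.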

[11] = molecular target: Cytochrome P450 1A2 (Homo sapiens) (UniProt P05177); assay: p450-cyp1a2 (AID 410; calls by dose curve; note: potency is the fitted concentration of half-maximal effect;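 for activity change, negative = inhibition: -100% = full effect of reference inhibitor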); details: recombinant CYP1A2, luciferin-ME demethylation, luminescence; series mostly up to 57 µM
Chain of Cytochrome P450 1A2 (Homo sapiens) (P05177 whole entry, looked up): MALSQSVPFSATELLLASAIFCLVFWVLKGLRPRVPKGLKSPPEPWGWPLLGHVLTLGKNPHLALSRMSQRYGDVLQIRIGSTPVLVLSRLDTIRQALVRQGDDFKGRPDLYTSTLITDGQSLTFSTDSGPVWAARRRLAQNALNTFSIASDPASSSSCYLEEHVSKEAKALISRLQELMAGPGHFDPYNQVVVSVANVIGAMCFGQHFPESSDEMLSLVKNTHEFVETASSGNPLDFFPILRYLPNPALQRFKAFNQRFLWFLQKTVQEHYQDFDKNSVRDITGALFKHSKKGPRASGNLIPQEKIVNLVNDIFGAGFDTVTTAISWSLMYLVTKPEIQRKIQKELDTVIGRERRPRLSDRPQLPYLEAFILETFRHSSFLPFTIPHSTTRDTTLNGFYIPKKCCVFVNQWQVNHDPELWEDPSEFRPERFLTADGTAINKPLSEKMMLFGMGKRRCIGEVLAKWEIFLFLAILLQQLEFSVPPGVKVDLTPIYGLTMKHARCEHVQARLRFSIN
Procedure, shortened: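 Luminescent readout of luciferin formed from Luciferin-ME by human CYP1A2; data normalized against complete inhibition by 57 uM furafylline. Enzyme 20nM, substrate 100uM at Km, 100mM KPO4 buffer, 60 min reaction at room temperature.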

[12] = qHTS Assay for Lipid Storage Modulators (AID 1519; calls by dose curve; for activity change, negative = inhibition: % is set by controls: 0 for no effect and ±100 for the full control effect); details: Drosophila S3 cells, BODIPY lipid droplet/cell ratio, laser cytometry, cells loaded with oleic acid; for activity change, negative = inhibition: at 57.5 µM (top of the series)
Procedure, shortened: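 Cells seeded at 5,000 per well were treated with compounds over a concentration series and loaded with oleic acid (400 uM, as added). Lipid droplet fluorescence (488 nm excitation, 500-530 nm channel) was read by laser-scanning cytometry and normalized to 20 uM Triacsin C.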

[13] = qHTS for Inhibitors of the vitamin D receptor (VDR): Hit Validation using a Texas Red Assay (AID 602201); details: VDR coregulator binding, Texas Red fluorescence polarization; agonist-bound VDR ligand-binding domain; note: potency is the fitted concentration of half-maximal effect
Procedure, shortened: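 After a 2-hour room-temperature incubation, polarization of Texas-Red emission was read (Ex 595 nm/Em 615 nm). Final mix contained 7 nM Texas Red, 1.5 uM VDR-LBD and LG19078.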

[14] = molecular target: Tyrosyl-DNA phosphodiesterase 1 (Homo sapiens) (UniProt Q9NUW8); assay: Confirmation Assay for Inhibitors of Tyrosyl-DNA Phosphodiesterase (TDP1) (AID 489007); details: recombinant human TDP1 enzymatic activity, dose-response; note: potency is the fitted concentration of half-maximal effect; nearly all actives have a fitted effect of over 40% in size
Chain of Tyrosyl-DNA phosphodiesterase 1 (Homo sapiens) (Q9NUW8 whole entry, looked up): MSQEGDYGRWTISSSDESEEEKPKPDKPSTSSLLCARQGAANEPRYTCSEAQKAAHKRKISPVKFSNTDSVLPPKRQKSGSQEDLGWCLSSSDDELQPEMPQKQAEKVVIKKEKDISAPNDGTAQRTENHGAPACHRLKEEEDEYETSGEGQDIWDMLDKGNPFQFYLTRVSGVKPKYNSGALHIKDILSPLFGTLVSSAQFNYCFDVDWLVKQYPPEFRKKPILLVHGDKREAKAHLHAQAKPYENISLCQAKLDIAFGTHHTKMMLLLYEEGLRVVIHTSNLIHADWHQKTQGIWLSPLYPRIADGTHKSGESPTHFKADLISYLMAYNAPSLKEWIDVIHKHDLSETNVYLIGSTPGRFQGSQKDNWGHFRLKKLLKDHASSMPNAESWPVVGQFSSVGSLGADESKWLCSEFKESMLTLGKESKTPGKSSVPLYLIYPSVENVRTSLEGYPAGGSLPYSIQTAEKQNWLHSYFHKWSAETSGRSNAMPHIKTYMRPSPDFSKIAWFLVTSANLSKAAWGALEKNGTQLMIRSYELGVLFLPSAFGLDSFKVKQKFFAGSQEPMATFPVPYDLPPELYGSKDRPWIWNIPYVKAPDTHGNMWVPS
Procedure, shortened: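 Tdp1 1 nM + cpd, 15 min RT; add biotin/phosphotyrosine-FITC oligo 15 nM, 5 min RT; add AS donor/acceptor beads 10 ug/ml, 10 min RT; read AlphaScreen. No-enzyme wells = max signal.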

[15] = measured here: cell count channel max response
[16] = measured here: lipid channel max response

Cc1cc(C)c(S(=O)(=O)Nc2cccc(C(F)(F)F)c2)c(C)c1
inactive: Potency [1] > 46 µM | Potency [2] > 46 µM | Potency [3] | Potency [4] | Potency [6] | Potency [7] | Potency [8]
active: Potency [5] 3.16 µM

CCCn1c(=O)c2[nH]c(-c3ccccc3)nc2n(CCC)c1=O
inactive: Potency [1] > 46 µM | Potency [3] | Potency [4] | Potency [10] | Potency [6] | Potency [7] | Potency [8]
active: Potency [9] 0.379 µM

COc1ccc(C(OCCN2CCC[C@@H](C(=O)O)C2)(c2ccc(OC)cc2)c2ccc(OC)cc2)cc1
inactive: Potency [1] > 46 µM | Potency [2] > 46 µM | Potency [3] | Potency [9] | Potency [4] | Potency [6] | Potency [7] | Potency [8]

Cc1cc(Cn2cnc3c2C[C@@H](C(=O)O)N(C(=O)C(c2ccccc2)c2ccccc2)C3)ccc1N(C)C
active: Potency [5] 1.58 µM
inactive: Potency [1] > 46 µM | Potency [2] > 46 µM | Potency [3] | Potency [9] | Potency [10] | Potency [6] | Potency [7] | Potency [8]

C[C@H](NC[C@H](O)CP(=O)(O)CC1CCCCC1)c1ccc(Cl)c(Cl)c1
17.2%: max response [12, 16]
inactive: Potency [1] > 46 µM | Potency [2] > 46 µM | Potency [3] | Potency [9] | Potency [4] | activity change, negative = inhibition [12] 4.93% | Potency [10] | Potency [6] | Potency [7]
9.04%: max response [12, 15]
active: Potency [11] 39.8 µM

O=C1c2ccccc2CCC1CNCCc1ccc(O)cc1 (stereo not drawn)
inactive: Potency [7] | Potency [8]
active: Potency [13] 28.2 µM

CCN(CC)c1ncnc2c1ncn2[C@@H]1O[C@@H](COP(=O)(O)OP(=O)(O)C(Br)(Br)P(=O)(O)O)[C@H](O)[C@H]1O
inactive: Potency [10] | Potency [6] | Potency [7] | Potency [8]

COc1cc([C@@H]2c3cc4c(cc3[C@@H](O[C@@H]3O[C@H]5CO[C@@H](C)O[C@@H]5[C@@H](O)[C@H]3O)[C@@H]3COC(=O)[C@@H]23)OCO4)cc(OC)c1O
inactive: Potency [3] | Potency [9] | Potency [6] | Potency [7] | Potency [8]

COc1ccc2[nH]cc(CC(N)C(=O)O)c2c1 (stereo not drawn)
inactive: Potency [4] | Potency [10] | Potency [6] | Potency [7] | Potency [8]

Cc1nc(N=Nc2cc(S(=O)(=O)O)ccc2S(=O)(=O)O)c(COP(=O)(O)O)c(C=O)c1O
inactive: Potency [11] | Potency [1] > 46 µM | Potency [2] > 46 µM | Potency [3] | Potency [9] | activity change, negative = inhibition [12] -1.5% | Potency [6] | Potency [7]
-2.46%: max response [12, 15]
-2.68%: max response [12, 16]
active: Potency [14] 1 µM
